Experimental findings from PubChem BioAssay are described below.

Molecules are shown by their SMILES. Unmarked numbers belong to inactive results. Activity calls are given as the source filed them.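 Rule for the calls: active = fluorescence slope higher than the sample average by over 3 SD (cut at about -0.22 in these data, passing the limit was not always enough); inactive = the rest.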

Sequence of Voltage-gated potassium channel subunit beta-2 (Rattus norvegicus) (P62483 whole entry, looked up): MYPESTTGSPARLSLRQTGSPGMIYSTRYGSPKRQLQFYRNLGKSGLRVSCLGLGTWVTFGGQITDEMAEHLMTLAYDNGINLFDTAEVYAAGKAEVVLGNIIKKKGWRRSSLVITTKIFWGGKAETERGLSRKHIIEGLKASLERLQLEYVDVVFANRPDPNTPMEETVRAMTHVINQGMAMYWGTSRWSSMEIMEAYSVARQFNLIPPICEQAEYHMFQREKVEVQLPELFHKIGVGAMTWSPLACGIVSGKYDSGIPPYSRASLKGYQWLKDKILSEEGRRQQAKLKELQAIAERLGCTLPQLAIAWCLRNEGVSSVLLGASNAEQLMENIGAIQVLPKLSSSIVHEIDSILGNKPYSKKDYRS

The assay addresses Voltage-gated potassium channel subunit beta-2 (Rattus norvegicus) (UniProt P62483). Kind of assay: inhibitors of rat Kvbeta2 reductase activity – biochemical, NADPH fluorescence, primary screen (AID 622).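 Note: slope of raw intensity against log time taken from 70 to 1610 s.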 Conditions: recombinant KvBeta, 4-cyanobenzaldehyde reduction, at 10 µM, hits give high values.
Turning to `O=C(Cn1cc(C(=O)c2ccccc2)c2ccccc21)NCc1ccco1`, the fluorescence slope was -0.567. Then `COc1ccc(C2NCc3ccc4c(c3-n3cccc32)OCO4)cc1O` (centres undefined), with -0.458; and `Cn1c(C(=O)N2CCC3(CC2)OCCO3)cc2c(=O)n(C)c3ccccc3c21`, with -0.522; and `O=C1C2CCCN2C(c2ccc(Cl)c(Cl)c2)N1c1ccccn1` (centres undefined), with -0.552. Then `CC(=NCc1cccnc1)c1c(O)n(Cc2ccccc2)c(=O)[nH]c1=O`, with -0.492; and `O=C(c1ccc2nc3ccc(Cl)cc3c(=O)n2c1)N1CCC2(CC1)OCCO2`, with -0.0098; and `COc1ccc(OC)c(C2=NOC(C(=O)N3CCC4(CC3)OCCO4)C2)c1` (centres undefined), with -0.234. Turning to `Cn1c(O)c(C=NCc2ccco2)c(=O)n(C)c1=O`, the fluorescence slope is -0.557. Then `O=c1[nH]c(=O)n(Cc2ccccc2)c(O)c1C=NCCCO`, with -0.52; and `O=C(C1CCCN(S(=O)(=O)c2cccc3nsnc23)C1)N1CCC2(CC1)OCCO2` (centres undefined), with -0.322. In the case of `Nc1ccccc1C(=O)OC1CSC1` it was -0.559; in that of `Cc1cc(N2C(=O)C3CCCN3C2c2cccc(Cl)c2)no1` (centres undefined), -0.543; in that of `COC(=O)c1c(C)n(Cc2ccc3c(c2)OCO3)c2ccc(O)cc12`, -0.528. Then `NC(=O)CSP(=O)(c1ccccc1)c1ccccc1`, with -0.541; and `OCC12COC3c4ccccc4C(OC1)N32` (centres undefined), with -0.538. For `CCOC(=O)c1cccc([P+](=O)O)c1`, the fluorescence slope is -0.582. In the case of `COc1ccccc1OCCCn1cc(C(=O)c2ccco2)c2ccccc21` it was -0.309; in that of `Cc1cc(NC(=O)COC(=O)c2c(C)nn(Cc3ccccc3)c2Cl)no1`, -0.377; in that of `CC(C)OC(=O)c1c(N)n(CC2CCCO2)c2nc3ccccc3nc12` (centres undefined), -0.0217 (active). On to `COC(=O)c1ccccc1-n1c(C)nc2ccccc2c1=O`, for which the fluorescence slope was -0.605. For the compound `CC1CCN2c3nc4ccccn4c(=O)c3CC3(C(=O)N(C)C(=O)N(C)C3=O)C2C1` (centres undefined), the fluorescence slope is -0.523. In the case of `CCN1CCN(c2ncnc3ccc(Br)cc23)CC1` it was -0.583; in that of `COCCOC(=O)C1=C(N)Oc2c(c(=O)oc3ccccc23)C1c1ccncc1` (centres undefined), -0.474; in that of `CSc1ccc(CNC2CN3CCC2CC3)cc1` (centres undefined), -0.421. In the case of `CCOC(=O)C1CCCCC12C(C#N)=C(N)Oc1n[nH]c(C)c12` (centres undefined) it was -0.637. `CC1(C)CC(=O)C=C(NCCN2CCN(C(=O)Cc3ccc(Cl)cc3)CC2)C1`: the fluorescence slope was -0.463.

Regarding `COc1ccc(CCNC(=O)c2c(N)n(CCN3CCOCC3)c3nc4ccccc4nc23)cc1`, the fluorescence slope was -0.454.

As for `CSc1ccc(C(=O)C(C)(C)N2CCOCC2)cc1`, the fluorescence slope is -0.577. In the case of `COc1ccccc1N1CCN(Cc2cccc(OC)c2O)CC1` it was -0.58. In the case of `Cc1ccc(S(=O)(=O)Cc2ccc(C(=O)N3CCC4(CC3)OCCO4)o2)cc1` it was -0.432; in that of `CCOc1ccc(Br)c(C2(O)CC(C)N(C)CC2C)c1` (centres undefined), -0.398; in that of `Cc1ccc(CS(=O)(=O)CCC(=O)N2CCC3(CC2)OCCO3)cc1`, -0.573. For the compound `NC(=O)OCCSc1nnc(-c2cccc(C(N)=S)c2)o1`, the fluorescence slope was -0.541. In the case of `O=C(O)c1nonc1-c1nonc1C(=O)O` it was -0.641.
